# Laboratory results reported in publication PMC11062922 (Nature Chemical Biology, 2023).
# Like-named read-outs stand apart in the source and are kept apart here.
# Key:
# Conditions in all cases: read-out: apparent Kd, n = 1
# NUAK2 = test system: NUAK2
# PAK6 = test system: PAK6
# RET = test system: RET
# [1] = compound concentrations:100 nM and 1000 nM (sheet 'Lestaurtinib' of Supplementary Table 1),run:Lestaurtinib_03252_R1,Plate:MR032
# [2] = compound concentrations:100 nM and 1000 nM (sheet 'Lestaurtinib' of Supplementary Table 1),run:Lestaurtinib_03260_R2,Plate:MR033
# [3] = compound concentrations:100 nM and 1000 nM (sheet 'Lestaurtinib' of Supplementary Table 1),run:Lestaurtinib_02339_R2,Plate:MR001
# [4] = compound concentrations:100 nM and 1000 nM (sheet 'Lestaurtinib' of Supplementary Table 1),run:Lestaurtinib_02364_R3,Plate:MR002
# [5] = compound concentrations:100 nM and 1000 nM (sheet 'Lestaurtinib' of Supplementary Table 1),run:Lestaurtinib_02367_R3,Plate:MR003
# [6] = compound concentrations:100 nM and 1000 nM (sheet 'Lestaurtinib' of Supplementary Table 1),run:Lestaurtinib_02381_R3,Plate:MR004
# [7] = compound concentrations:100 nM and 1000 nM (sheet 'Lestaurtinib' of Supplementary Table 1),run:Lestaurtinib_02422_R3,Plate:MR006
# [8] = compound concentrations:100 nM and 1000 nM (sheet 'Lestaurtinib' of Supplementary Table 1),run:Lestaurtinib_02437_R1,Plate:MR007
substance,measurement,setting,value
Lestaurtinib,potency estimated from few doses,"NUAK2; compound concentrations:100 nM and 1000 nM (sheet 'Lestaurtinib' of Supplementary Table 1),run:Lestaurtinib_03172_R1,Plate:MR031",98.7 nM
same,potency estimated from few doses,NUAK2; [1],45.5 nM
same,potency estimated from few doses,"NUAK2; compound concentrations:100 nM and 1000 nM (sheet 'Lestaurtinib' of Supplementary Table 1),run:Lestaurtinib_03252_R2,Plate:MR032",831 nM
same,potency estimated from few doses,NUAK2; [2],387 nM
same,potency estimated from few doses,PAK6; [3],151 nM
same,potency estimated from few doses,"PAK6; compound concentrations:100 nM and 1000 nM (sheet 'Lestaurtinib' of Supplementary Table 1),run:Lestaurtinib_02364_R2,Plate:MR002",137 nM
same,potency estimated from few doses,PAK6; [4],91000 nM
same,potency estimated from few doses,PAK6; [5],89.2 nM
same,potency estimated from few doses,"PAK6; compound concentrations:100 nM and 1000 nM (sheet 'Lestaurtinib' of Supplementary Table 1),run:Lestaurtinib_02381_R1,Plate:MR004",771 nM
same,potency estimated from few doses,PAK6; [6],136 nM
same,potency estimated from few doses,"PAK6; compound concentrations:100 nM and 1000 nM (sheet 'Lestaurtinib' of Supplementary Table 1),run:Lestaurtinib_02407_R1,Plate:MR005",1800 nM
same,potency estimated from few doses,"PAK6; compound concentrations:100 nM and 1000 nM (sheet 'Lestaurtinib' of Supplementary Table 1),run:Lestaurtinib_02407_R2,Plate:MR005",521 nM
same,potency estimated from few doses,"PAK6; compound concentrations:100 nM and 1000 nM (sheet 'Lestaurtinib' of Supplementary Table 1),run:Lestaurtinib_02407_R3,Plate:MR005",1490 nM
same,potency estimated from few doses,PAK6; [7],1350 nM
same,potency estimated from few doses,PAK6; [8],42.8 nM
same,potency estimated from few doses,"PAK6; compound concentrations:100 nM and 1000 nM (sheet 'Lestaurtinib' of Supplementary Table 1),run:Lestaurtinib_02437_R2,Plate:MR007",638 nM
same,potency estimated from few doses,"PAK6; compound concentrations:100 nM and 1000 nM (sheet 'Lestaurtinib' of Supplementary Table 1),run:Lestaurtinib_02437_R3,Plate:MR007",165 nM
same,potency estimated from few doses,"PAK6; compound concentrations:100 nM and 1000 nM (sheet 'Lestaurtinib' of Supplementary Table 1),run:Lestaurtinib_02438_R2,Plate:MR008",113 nM
same,potency estimated from few doses,"PAK6; compound concentrations:100 nM and 1000 nM (sheet 'Lestaurtinib' of Supplementary Table 1),run:Lestaurtinib_02443_R1,Plate:MR009",830 nM
same,potency estimated from few doses,"PAK6; compound concentrations:100 nM and 1000 nM (sheet 'Lestaurtinib' of Supplementary Table 1),run:Lestaurtinib_02443_R2,Plate:MR009",1300 nM
same,potency estimated from few doses,"PAK6; compound concentrations:100 nM and 1000 nM (sheet 'Lestaurtinib' of Supplementary Table 1),run:Lestaurtinib_02443_R3,Plate:MR009",169 nM
same,potency estimated from few doses,"PAK6; compound concentrations:100 nM and 1000 nM (sheet 'Lestaurtinib' of Supplementary Table 1),run:Lestaurtinib_02473_R3,Plate:MR010",121 nM
same,potency estimated from few doses,"PAK6; compound concentrations:100 nM and 1000 nM (sheet 'Lestaurtinib' of Supplementary Table 1),run:Lestaurtinib_02482_R2,Plate:MR011",852 nM
same,potency estimated from few doses,"PAK6; compound concentrations:100 nM and 1000 nM (sheet 'Lestaurtinib' of Supplementary Table 1),run:Lestaurtinib_02482_R3,Plate:MR011",797 nM
same,potency estimated from few doses,"PAK6; compound concentrations:100 nM and 1000 nM (sheet 'Lestaurtinib' of Supplementary Table 1),run:Lestaurtinib_02487_R1,Plate:MR012",1690 nM
same,potency estimated from few doses,"PAK6; compound concentrations:100 nM and 1000 nM (sheet 'Lestaurtinib' of Supplementary Table 1),run:Lestaurtinib_02487_R3,Plate:MR012",100 nM
same,potency estimated from few doses,"PAK6; compound concentrations:100 nM and 1000 nM (sheet 'Lestaurtinib' of Supplementary Table 1),run:Lestaurtinib_02496_R2,Plate:MR013",1370 nM
same,potency estimated from few doses,"PAK6; compound concentrations:100 nM and 1000 nM (sheet 'Lestaurtinib' of Supplementary Table 1),run:Lestaurtinib_02496_R3,Plate:MR013",1590 nM
same,potency estimated from few doses,"PAK6; compound concentrations:100 nM and 1000 nM (sheet 'Lestaurtinib' of Supplementary Table 1),run:Lestaurtinib_02566_R1,Plate:MR014",49.6 nM
same,potency estimated from few doses,"PAK6; compound concentrations:100 nM and 1000 nM (sheet 'Lestaurtinib' of Supplementary Table 1),run:Lestaurtinib_02566_R3,Plate:MR014",35.1 nM
same,potency estimated from few doses,"PAK6; compound concentrations:100 nM and 1000 nM (sheet 'Lestaurtinib' of Supplementary Table 1),run:Lestaurtinib_02572_R3,Plate:MR015",1350 nM
same,potency estimated from few doses,"PAK6; compound concentrations:100 nM and 1000 nM (sheet 'Lestaurtinib' of Supplementary Table 1),run:Lestaurtinib_02577_R1,Plate:MR016",1350 nM
same,potency estimated from few doses,"PAK6; compound concentrations:100 nM and 1000 nM (sheet 'Lestaurtinib' of Supplementary Table 1),run:Lestaurtinib_02584_R1,Plate:MR017",953 nM
same,potency estimated from few doses,"PAK6; compound concentrations:100 nM and 1000 nM (sheet 'Lestaurtinib' of Supplementary Table 1),run:Lestaurtinib_02584_R3,Plate:MR017",896 nM
same,potency estimated from few doses,"PAK6; compound concentrations:100 nM and 1000 nM (sheet 'Lestaurtinib' of Supplementary Table 1),run:Lestaurtinib_02601_R2,Plate:MR018",846 nM
same,potency estimated from few doses,"PAK6; compound concentrations:100 nM and 1000 nM (sheet 'Lestaurtinib' of Supplementary Table 1),run:Lestaurtinib_02601_R3,Plate:MR018",974 nM
same,potency estimated from few doses,"PAK6; compound concentrations:100 nM and 1000 nM (sheet 'Lestaurtinib' of Supplementary Table 1),run:Lestaurtinib_02606_R1,Plate:MR019",1440 nM
same,potency estimated from few doses,"PAK6; compound concentrations:100 nM and 1000 nM (sheet 'Lestaurtinib' of Supplementary Table 1),run:Lestaurtinib_02606_R2,Plate:MR019",722 nM
same,potency estimated from few doses,"PAK6; compound concentrations:100 nM and 1000 nM (sheet 'Lestaurtinib' of Supplementary Table 1),run:Lestaurtinib_02624_R1,Plate:MR020",730 nM
same,potency estimated from few doses,"PAK6; compound concentrations:100 nM and 1000 nM (sheet 'Lestaurtinib' of Supplementary Table 1),run:Lestaurtinib_02624_R2,Plate:MR020",686 nM
same,potency estimated from few doses,"PAK6; compound concentrations:100 nM and 1000 nM (sheet 'Lestaurtinib' of Supplementary Table 1),run:Lestaurtinib_02624_R3,Plate:MR020",783 nM
same,potency estimated from few doses,"PAK6; compound concentrations:100 nM and 1000 nM (sheet 'Lestaurtinib' of Supplementary Table 1),run:Lestaurtinib_02748_R1,Plate:MR024",896 nM
same,potency estimated from few doses,"PAK6; compound concentrations:100 nM and 1000 nM (sheet 'Lestaurtinib' of Supplementary Table 1),run:Lestaurtinib_02752_R1,Plate:MR025",793 nM
same,potency estimated from few doses,"PAK6; compound concentrations:100 nM and 1000 nM (sheet 'Lestaurtinib' of Supplementary Table 1),run:Lestaurtinib_02752_R2,Plate:MR025",782 nM
same,potency estimated from few doses,"PAK6; compound concentrations:100 nM and 1000 nM (sheet 'Lestaurtinib' of Supplementary Table 1),run:Lestaurtinib_02752_R3,Plate:MR025",799 nM
same,potency estimated from few doses,"PAK6; compound concentrations:100 nM and 1000 nM (sheet 'Lestaurtinib' of Supplementary Table 1),run:Lestaurtinib_02765_R2,Plate:MR026",766 nM
same,potency estimated from few doses,"PAK6; compound concentrations:100 nM and 1000 nM (sheet 'Lestaurtinib' of Supplementary Table 1),run:Lestaurtinib_02766_R1,Plate:MR027",519 nM
same,potency estimated from few doses,"PAK6; compound concentrations:100 nM and 1000 nM (sheet 'Lestaurtinib' of Supplementary Table 1),run:Lestaurtinib_02766_R2,Plate:MR027",66 nM
same,potency estimated from few doses,"PAK6; compound concentrations:100 nM and 1000 nM (sheet 'Lestaurtinib' of Supplementary Table 1),run:Lestaurtinib_02766_R3,Plate:MR027",696 nM
same,potency estimated from few doses,"PAK6; compound concentrations:100 nM and 1000 nM (sheet 'Lestaurtinib' of Supplementary Table 1),run:Lestaurtinib_02768_R1,Plate:MR028",996 nM
same,potency estimated from few doses,"PAK6; compound concentrations:100 nM and 1000 nM (sheet 'Lestaurtinib' of Supplementary Table 1),run:Lestaurtinib_02795_R1,Plate:MR022",648 nM
same,potency estimated from few doses,"PAK6; compound concentrations:100 nM and 1000 nM (sheet 'Lestaurtinib' of Supplementary Table 1),run:Lestaurtinib_02795_R2,Plate:MR022",528 nM
same,potency estimated from few doses,"PAK6; compound concentrations:100 nM and 1000 nM (sheet 'Lestaurtinib' of Supplementary Table 1),run:Lestaurtinib_02795_R3,Plate:MR022",1440 nM
same,potency estimated from few doses,"PAK6; compound concentrations:100 nM and 1000 nM (sheet 'Lestaurtinib' of Supplementary Table 1),run:Lestaurtinib_02802_R1,Plate:MR029",604 nM
same,potency estimated from few doses,"PAK6; compound concentrations:100 nM and 1000 nM (sheet 'Lestaurtinib' of Supplementary Table 1),run:Lestaurtinib_02802_R3,Plate:MR029",85.9 nM
same,potency estimated from few doses,"PAK6; compound concentrations:100 nM and 1000 nM (sheet 'Lestaurtinib' of Supplementary Table 1),run:Lestaurtinib_02896_R1,Plate:MR030",541 nM
same,potency estimated from few doses,"PAK6; compound concentrations:100 nM and 1000 nM (sheet 'Lestaurtinib' of Supplementary Table 1),run:Lestaurtinib_02896_R2,Plate:MR030",1310 nM
same,potency estimated from few doses,"PAK6; compound concentrations:100 nM and 1000 nM (sheet 'Lestaurtinib' of Supplementary Table 1),run:Lestaurtinib_02896_R3,Plate:MR030",785 nM
same,potency estimated from few doses,"PAK6; compound concentrations:100 nM and 1000 nM (sheet 'Lestaurtinib' of Supplementary Table 1),run:Lestaurtinib_03172_R2,Plate:MR031",581 nM
same,potency estimated from few doses,PAK6; [1],825 nM
same,potency estimated from few doses,"PAK6; compound concentrations:100 nM and 1000 nM (sheet 'Lestaurtinib' of Supplementary Table 1),run:Lestaurtinib_03260_R1,Plate:MR033",744 nM
same,potency estimated from few doses,PAK6; [2],805 nM
same,potency estimated from few doses,RET; [3],240 nM
same,potency estimated from few doses,RET; [4],273 nM
same,potency estimated from few doses,"RET; compound concentrations:100 nM and 1000 nM (sheet 'Lestaurtinib' of Supplementary Table 1),run:Lestaurtinib_02367_R1,Plate:MR003",274 nM
same,potency estimated from few doses,"RET; compound concentrations:100 nM and 1000 nM (sheet 'Lestaurtinib' of Supplementary Table 1),run:Lestaurtinib_02367_R2,Plate:MR003",260 nM
same,potency estimated from few doses,RET; [5],265 nM
same,potency estimated from few doses,"RET; compound concentrations:100 nM and 1000 nM (sheet 'Lestaurtinib' of Supplementary Table 1),run:Lestaurtinib_02381_R2,Plate:MR004",218 nM
same,potency estimated from few doses,RET; [6],113 nM
same,potency estimated from few doses,"RET; compound concentrations:100 nM and 1000 nM (sheet 'Lestaurtinib' of Supplementary Table 1),run:Lestaurtinib_02422_R1,Plate:MR006",162 nM
same,potency estimated from few doses,RET; [7],269 nM
same,potency estimated from few doses,RET; [8],142 nM
